Assay results from ChEMBL document CHEMBL3988442, “University of Dundee, Small-Polar-MMV Screening Library” (2021).
The campaign covered roughly 48,000 compounds. About 13,000 (27%) showed an effect of 50% or more. The list shows a part of the results.

test system: Wolbachia pipientis; test: Anti-Wolbachia Cell-Based Screen; format: functional; design: scale not given: in the data most compounds retested in dose-response had high values; conditions: 5 µM

| Compound | Percent Effect [%] |
| --- | --- |
| CC(C)c1n[nH]c(C2CN(C(=O)c3ccnc(C4CC4)n3)CCO2)n1 (configuration not stated) | 106.2 |
| CCN(CC)C(=O)c1nc2c(s1)CCN(Cc1cccc(OC)c1)CC2.O=C(O)C(F)(F)F | -1.01 |
| CC(C)(CNc1cn[nH]c(=O)c1Cl)c1ccc2c(c1)OCCO2 | 14.36 |
| CN(C)C(=O)N1CCN(Cc2cnc(-c3ccsc3)s2)CC1 | -2.871 |
| CCC(Nc1ccc(Oc2ccc(C#N)cc2OC)cc1)C(N)=O (configuration not stated) | -15.11 |
| Cc1cc(C2CCCN2Cc2ccn(C)c(=O)c2)no1 (configuration not stated) | -4.327 |
| Cc1cccc(C(=O)NCCCN2CCN(c3ccccc3)CC2)c1 | 0.2933 |
| Cc1cccc2nc(CN3CCCC(Cn4ccnn4)C3)cc(=O)n12 (configuration not stated) | -2.392 |
| O=C(CCc1nc(-c2cccnc2)no1)N(CC1CCOC1)C1CC1 (configuration not stated) | -0.4889 |
| N#Cc1ccc(NCC(=O)Nc2ncn(Cc3cccnc3)n2)cc1 | 2.258 |
| Cc1cnc(N2CCCOC(CN3CCCCC3)C2)nc1 (configuration not stated) | -5.032 |
| COC(=O)c1sc(NCc2ccc(N3CCC(O)CC3)c(F)c2)nc1Cl | -2.093 |
| Cc1ncc(C(=O)N2CC[C@@]3(O)CCN(C(=O)N(C)C)C[C@H]3C2)cn1 | -6.772 |
| CN(C)C(=O)Cc1nc(CN2CCCCC2Cn2cncn2)cs1 (configuration not stated) | -10.91 |
| CC(C)OCCn1nnnc1Cc1ccc(Br)cc1 | -13.25 |
| COc1ccc(C)cc1CN(Cc1ncc(C)o1)C1CCN(C)C1 (configuration not stated) | 18.81 |
| CC(=O)N1CCCC2(C1)CN(c1ncc(C)cn1)CCO2.O=C(O)C(F)(F)F (configuration not stated) | -4.18 |
| CCOC(=O)NC1CCCN(c2cncc(Br)c2)C1 (configuration not stated) | -1.321 |
| COc1ccc(C)cc1-n1cnnc1C1CC(=O)N(C)C1 (configuration not stated) | 6.21 |
| O=C(C1CC(=O)N(c2n[nH]c3cc(Br)ccc23)C1)N1CCOCC1 (configuration not stated) | 93.25 |
| CCCN1C(=O)c2ccccc2C1OC (configuration not stated) | 104.1 |
| CN1CCN(C(=O)C[C@@H]2COC[C@H]3CN(c4ccncn4)C[C@@H]23)CC1 | -4.365 |

| Compound | Percent Effect [%] |
| --- | --- |
| O=C1CC(C(=O)Nc2nnc(-c3ccoc3)[nH]2)c2ccccc2N1 (configuration not stated) | -8.464 |
| CC(C(=O)NCc1ccnc(N(C)C)c1)n1cncn1 (configuration not stated) | -16.73 |
| CCc1cnc(C)nc1N1CCN(C(N)=O)CC1 | -3.33 |
| N#Cc1cccc(CN2CC[C@@H]3CN(c4ncccn4)CCO[C@@H]3C2)c1.O=C(O)C(F)(F)F | 115.7 |
| O=C(Cn1cc(-c2ccccc2)cn1)N1CCNC1=O | 110 |
| CCn1c(CN(C)CC(=O)N(C)C)nc2c(F)cccc21 | -12.46 |
| O=C(Nc1cnccn1)[C@@H]1CC[C@@H]2[C@@H](CCN2Cc2nccs2)O1.O=C(O)C(F)(F)F | 114.9 |
| COCCN(C)C[C@@H]1CN(C(=O)c2ccc(O)c(C)c2)C[C@@H]1CO | 126 |
| O=C1CCC2(CCCN(CCn3cc(Cl)cn3)C2)CN1C1CCCC1 (configuration not stated) | 113 |
| O=C(NCCCn1cncn1)c1ccc(-c2ccco2)[nH]c1=O | 2.326 |
| CC(C)Nc1nc2c(c(NC3CC3)n1)CCN(C(=O)C1CCOC1)CC2 (configuration not stated) | 25.31 |
| COCCN1CCN(Cc2nccs2)[C@H]2CS(=O)(=O)C[C@H]21 | -12.76 |
| CCc1nnc2n1CCN(Cc1csc(-c3ccccc3F)n1)C2 | -7.505 |
| O=C1NCCCC[C@@H]1NC(=O)C1(N2CCCCC2)Cc2ccccc2C1 | 94.83 |
| O=C(CNc1cc(F)ccc1OC(F)F)NCC(F)(F)F | -13.2 |
| CC(=O)NCc1nnc2n1CCN(c1nc(C)nc3sccc13)CC2 | -5.354 |
| COCCC(=O)N1CCN(CC2CC2)c2ccccc21 | -5.529 |
| Cc1ncsc1CCN(C)C(=O)CN1CCOc2ccccc2C1 | 0.429 |
| COc1ncccc1CN1CCC2(CC1)CC(OCC1CC1)CO2.O=C(O)C(F)(F)F (configuration not stated) | 103.5 |
| CC(C)c1nn(C)c(N2CCOCC2)c1CNCCS(C)(=O)=O | -4.469 |
| Cc1ccc(C(=O)NC2CCCN(S(C)(=O)=O)C2)c(=O)[nH]1 (configuration not stated) | 107.3 |
| Cc1cc(C)n(C2CN(CC(O)COc3ccc(F)cc3)C2)n1 (configuration not stated) | 3.815 |

| Compound | Percent Effect [%] |
| --- | --- |
| Cn1c(-c2ccccc2Cl)nc2cc(C(=O)NCC3(CO)CC3)cnc21 | 10.87 |
| O=C(O)C1CCCN(c2nc3c(-c4ccccc4)csc3c(=O)[nH]2)C1 (configuration not stated) | 5.88 |
| CCN1CCCC(C)(C(=O)NCCCc2nc(C)cs2)C1 (configuration not stated) | -10.41 |
| Cc1ccc(C2CN(C(=O)c3c(C)cc(C)[nH]c3=O)CCO2)c(C)c1 (configuration not stated) | 7.803 |
| O=C(NCc1cccnc1)c1nc2c(s1)CCCN2C(=O)C1CC1.O=C(O)C(F)(F)F | 105.9 |
| CCN1C(=O)[C@H]2CN(Cc3cccnc3)C[C@H]2C12CCN(C(C)=O)CC2 | -22.31 |
| Cc1noc(C)c1CCNc1nccc(CCC(F)(F)F)n1 | 1.118 |
| CN(CC1CC1)c1ccc2ccc(C(=O)NCCc3ccccc3)cn12 | 99.05 |
| COc1ccc(CN2C[C@@H]3[C@H](CC(=O)N4CCCC4)[C@@H]3C2)cc1.O=C(O)C(F)(F)F | -9.887 |
| CN(c1ccncn1)C1CC2(CCN(C(=O)c3cccs3)C2)C1 (configuration not stated) | 5.118 |
| Cc1cccc(CN2CCC3(CC2)NC(=O)CC3c2ccccc2)n1.O=C(O)C(F)(F)F (configuration not stated) | 109.2 |
| Cn1ncc2c(=O)[nH]c(CN3CCC(Cc4ccccc4)CC3)nc21 | -8.773 |
| CC(C)NC(=O)N(C)C(c1cccc(F)c1)c1ccccn1 (configuration not stated) | 108.7 |
| CCc1nccn1C1CCCN(C(=O)c2cc(C3CC3)on2)C1 (configuration not stated) | 0.1203 |
| CS(=O)(=O)c1cccc(S(=O)(=O)NCCCN2CCNC(=O)C2)c1 | 4.336 |
| Cc1nnc(NCc2cccc(OCc3ccccn3)c2)c(C#N)c1C | 115.9 |
| NC(=O)NC(=O)CCN1CCC(C(=O)c2cc(F)ccc2F)CC1 | -46.12 |
| CCN(CC)C(CNCc1ccc(O)cc1)c1ccco1 (configuration not stated) | 0.1551 |
| CN(C)C(C(=O)N1CCSCC1)c1ccccc1F (configuration not stated) | 0.1762 |
| COc1ccccc1-n1cc(C(=O)NCCCn2nc(C)nc2C)cn1 | 95.25 |
| O=C(NC[C@]12COC[C@H]1CN(Cc1nccs1)C2)c1ccccc1.O=C(O)C(F)(F)F | 17.76 |
| CC(=O)N1CCN(C(=O)NCCCc2cn[nH]c2C)CC1 | -4.106 |

| Compound | Percent Effect [%] |
| --- | --- |
| O=C(O)C(F)(F)F.c1ccc(CN2CCOC3(COCCN(c4ncccn4)C3)C2)nc1 (configuration not stated) | -5.957 |
| O=C(O)C(F)(F)F.O=C(O)C(F)(F)F.O[C@H]1CCN(Cc2ccoc2)[C@H]1Cc1cccnc1 | -11.6 |
| Cc1ccc2c(n1)N(CCN(C)C)CCN(C(=O)c1ccsc1)C2 | -6.316 |
| CC(C)Cn1ccnc1CNC(=O)NC(C)c1nccs1 (configuration not stated) | -12.96 |
| Cc1noc(CNc2ccc(CC(=O)N3CCSCC3)cc2)n1 | -10.08 |
| CNC(=O)c1cccnc1NCCOc1ccc(CC#N)cc1 | 4.731 |
| c1ccc2[nH]c(C3CCN(Cc4nnc(C5CC5)o4)CC3)cc2c1 | 10.45 |
| Cl.c1cnc2c(c1)cc([C@H]1CCCO1)n2CCN1CCCC1 | 88.22 |
| Cc1cs/c(=N\C(=O)c2c3c(nc4onc(C)c24)CCC3)[nH]1 | 113 |
| CN(CCN1CCOCC1)C(=O)C1(c2ccc(F)cc2F)CCC1 | 9.471 |
| CCCc1cncnc1N1CCC(NCc2ccncc2)CC1 | 5.564 |
| CN1CCN(C[C@@H]2OC[C@H]3CN(CCc4ccccc4)CC[C@H]32)CC1.O=C(O)C(F)(F)F.O=C(O)C(F)(F)F.O=C(O)C(F)(F)F | 108.2 |
| COc1ccc(C2OC(COc3ccc(C)cc3)=NN2C(C)=O)cc1 (configuration not stated) | 120.9 |
| COc1cccc(CC(=O)NCCc2nnc3n2CCCCC3)c1 | -1.985 |
| CC(NC(=O)CNC(=O)OC(C)(C)C)c1ccc(Cl)s1 (configuration not stated) | -4.782 |
| Cc1nn(C)cc1-c1ccnc(N(C)Cc2cnn(C)c2)n1 | -26.11 |
| CCOc1ccc(N2CCCN=C2NC(=O)c2ccccc2C)cc1 | -3.123 |
| O=C1COc2ccc(S(=O)(=O)N3CCOCC3)c3c2N1CCC3 | 16.87 |
| COc1ccc(CN2CCn3cc(CNC(=O)C4CCC4)nc3C2)cc1.O=C(O)C(F)(F)F | -6.087 |
| COCCC(=O)N1CCc2cc(Cl)cc(Cl)c2C1 | -13.08 |
| Cc1nn(C)c(C)c1CN1CCCC1c1nccc(CN(C)C)n1 (configuration not stated) | 96.16 |
| O=C([C@H]1CCS(=O)(=O)[C@@H]2CN(Cc3ccc(F)cc3)C[C@H]12)N1CCCC1 | -0.8548 |

| Compound | Percent Effect [%] |
| --- | --- |
| COCC1CN(Cc2ccc(OC)cc2)Cc2nn(C)cc21.O=C(O)C(F)(F)F (configuration not stated) | -23.14 |
| COC1CCCN(C2CCN(c3cccc(-c4csc(C)n4)c3)CC2)C1 (configuration not stated) | 10.88 |
| COc1ccc(NC(=O)c2ccc(-n3ncc(C#N)c3N)cc2)cn1 | -17.39 |
| CCC(C(=O)NCc1ccn(-c2ccc(F)cc2)n1)N1CCCC1=O (configuration not stated) | 13.5 |
| CC(NC(=O)NCc1ccc(Cl)s1)c1ccccn1 (configuration not stated) | 3.359 |
| CC(=O)N1CC2(CCN(C(=O)c3cccc4[nH]ccc34)CC2)C1 | -2.889 |
| Cc1cc(=O)[nH]c(SCC(=O)N(C)CC2Cc3ccccc3CN2C)n1 (configuration not stated) | -1.755 |
| COc1ccc2c(c1)C(C(=O)N(C)CCn1ccnc1C)CC(=O)N2 (configuration not stated) | -6.574 |
| Cc1ccc(C2(CN3CCCC3)CCNCC2)nc1 | 5.469 |
| CN1[C@H](CO)C[C@H](CNCc2ccc(CO)o2)[C@@H]1c1ccccc1F | -6.438 |
| Cc1nn(C)c2nc3c(c(C(=O)/N=c4\[nH]nc(C(C)C)s4)c12)CCC3 | 112.1 |
| CC(C)[C@H]1CN(Cc2ccncc2)C[C@@H]1NC(=O)C1(C#N)CCOCC1 | 101.3 |
| CCc1nccc(CN2CCCC(CNC(=O)c3occc3C)C2)n1 (configuration not stated) | 4.372 |
| O=C(NC[C@H]1CC[C@H](c2ccnc3ncnn32)CC1)c1ccccn1 | 132.7 |
| Cc1noc(CCCNS(=O)(=O)N2CCCC2c2ccco2)n1 (configuration not stated) | -11.05 |
| Cc1nc(CN2C(=O)COC3(CCN(C(N)=O)CC3)C2C)cs1 (configuration not stated) | 117.7 |
| CCS(=O)(=O)N1CCC2(CC1)COC(COc1cccnc1)C2.O=C(O)C(F)(F)F (configuration not stated) | 0.5823 |
| CN(Cc1ccc(F)cc1C#N)CC(F)(F)F | -4.053 |
| O=C(O)C(F)(F)F.O=C1COC2(CCN(Cc3cccs3)CC2)CN1c1ccsc1 | 102.1 |
